In the supplement of paper PMC10849652:
The full data set covers some 7,900 targets. This sample favours those with a hit. About 0.6% of all pairs of compound and target were hits.

Sequence of UniProt Q9HBL8 (Q9HBL8 whole entry, looked up): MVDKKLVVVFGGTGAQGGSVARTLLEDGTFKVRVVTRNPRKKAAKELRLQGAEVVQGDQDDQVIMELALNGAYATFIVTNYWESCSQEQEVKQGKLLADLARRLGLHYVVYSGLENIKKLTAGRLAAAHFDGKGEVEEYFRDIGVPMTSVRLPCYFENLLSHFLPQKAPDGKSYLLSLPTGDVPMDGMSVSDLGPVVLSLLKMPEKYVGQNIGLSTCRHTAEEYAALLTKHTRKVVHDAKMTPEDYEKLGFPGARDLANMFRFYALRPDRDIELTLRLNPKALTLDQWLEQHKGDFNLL
Sequence of UniProt P11586 (P11586 whole entry, looked up): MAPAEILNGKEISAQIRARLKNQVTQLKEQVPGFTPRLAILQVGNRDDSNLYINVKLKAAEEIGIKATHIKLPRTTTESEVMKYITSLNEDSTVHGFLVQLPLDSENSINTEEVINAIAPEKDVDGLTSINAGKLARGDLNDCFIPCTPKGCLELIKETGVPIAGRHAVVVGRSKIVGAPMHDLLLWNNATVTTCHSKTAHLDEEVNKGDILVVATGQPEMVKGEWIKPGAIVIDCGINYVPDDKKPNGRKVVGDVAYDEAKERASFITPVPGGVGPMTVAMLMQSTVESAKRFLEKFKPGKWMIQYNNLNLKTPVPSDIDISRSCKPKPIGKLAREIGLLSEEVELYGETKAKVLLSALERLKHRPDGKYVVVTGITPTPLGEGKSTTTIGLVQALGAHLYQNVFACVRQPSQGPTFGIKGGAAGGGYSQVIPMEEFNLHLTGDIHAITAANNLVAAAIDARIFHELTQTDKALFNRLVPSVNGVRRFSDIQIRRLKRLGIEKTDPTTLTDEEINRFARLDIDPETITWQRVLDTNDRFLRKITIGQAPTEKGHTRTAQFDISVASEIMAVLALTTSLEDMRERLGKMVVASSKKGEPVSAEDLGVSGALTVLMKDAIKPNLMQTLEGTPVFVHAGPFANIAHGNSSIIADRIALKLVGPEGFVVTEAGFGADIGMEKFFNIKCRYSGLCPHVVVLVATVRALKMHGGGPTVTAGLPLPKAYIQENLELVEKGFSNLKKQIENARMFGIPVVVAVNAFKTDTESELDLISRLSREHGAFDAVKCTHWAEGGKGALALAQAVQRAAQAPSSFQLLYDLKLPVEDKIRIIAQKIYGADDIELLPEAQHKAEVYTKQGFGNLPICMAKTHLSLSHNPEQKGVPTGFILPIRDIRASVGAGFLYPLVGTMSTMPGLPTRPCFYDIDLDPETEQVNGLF
Sequence of UniProt Q8WV92 (Q8WV92 whole entry, looked up): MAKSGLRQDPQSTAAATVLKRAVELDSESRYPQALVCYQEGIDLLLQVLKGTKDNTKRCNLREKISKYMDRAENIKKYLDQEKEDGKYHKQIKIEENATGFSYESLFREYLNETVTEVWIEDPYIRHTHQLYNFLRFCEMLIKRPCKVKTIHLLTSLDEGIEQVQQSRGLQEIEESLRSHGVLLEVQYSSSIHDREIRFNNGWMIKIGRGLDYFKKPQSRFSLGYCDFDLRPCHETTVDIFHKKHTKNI
Sequence of UniProt Q12968 (Q12968 whole entry, looked up): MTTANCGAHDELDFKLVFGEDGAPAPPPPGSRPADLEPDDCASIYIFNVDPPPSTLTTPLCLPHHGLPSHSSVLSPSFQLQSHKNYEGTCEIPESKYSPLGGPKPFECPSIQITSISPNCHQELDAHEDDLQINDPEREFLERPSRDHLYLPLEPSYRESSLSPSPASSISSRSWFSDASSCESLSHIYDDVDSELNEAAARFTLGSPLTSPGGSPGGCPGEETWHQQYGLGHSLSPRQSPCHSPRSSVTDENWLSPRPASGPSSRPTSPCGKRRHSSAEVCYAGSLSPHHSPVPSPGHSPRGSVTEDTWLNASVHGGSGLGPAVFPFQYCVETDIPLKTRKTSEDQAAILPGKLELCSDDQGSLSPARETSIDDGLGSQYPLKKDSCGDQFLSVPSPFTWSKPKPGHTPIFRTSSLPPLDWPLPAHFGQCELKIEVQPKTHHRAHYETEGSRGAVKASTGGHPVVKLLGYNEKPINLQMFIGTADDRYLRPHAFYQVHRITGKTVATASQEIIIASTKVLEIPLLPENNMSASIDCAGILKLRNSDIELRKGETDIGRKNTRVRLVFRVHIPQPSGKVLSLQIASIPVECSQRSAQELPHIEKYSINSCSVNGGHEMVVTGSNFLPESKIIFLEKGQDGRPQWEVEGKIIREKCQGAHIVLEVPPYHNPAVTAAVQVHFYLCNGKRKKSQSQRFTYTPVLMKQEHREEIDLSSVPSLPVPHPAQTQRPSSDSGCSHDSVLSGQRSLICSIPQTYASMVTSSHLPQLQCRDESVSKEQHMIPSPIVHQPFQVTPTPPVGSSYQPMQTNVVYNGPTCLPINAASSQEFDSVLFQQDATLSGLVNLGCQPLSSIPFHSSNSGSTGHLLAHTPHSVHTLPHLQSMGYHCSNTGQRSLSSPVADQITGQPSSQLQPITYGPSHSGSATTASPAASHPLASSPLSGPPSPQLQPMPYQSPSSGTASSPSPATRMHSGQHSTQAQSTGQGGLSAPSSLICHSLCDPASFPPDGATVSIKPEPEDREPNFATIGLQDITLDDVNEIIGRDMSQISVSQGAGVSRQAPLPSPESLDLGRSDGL
Sequence of UniProt Q13423 (Q13423 whole entry, looked up): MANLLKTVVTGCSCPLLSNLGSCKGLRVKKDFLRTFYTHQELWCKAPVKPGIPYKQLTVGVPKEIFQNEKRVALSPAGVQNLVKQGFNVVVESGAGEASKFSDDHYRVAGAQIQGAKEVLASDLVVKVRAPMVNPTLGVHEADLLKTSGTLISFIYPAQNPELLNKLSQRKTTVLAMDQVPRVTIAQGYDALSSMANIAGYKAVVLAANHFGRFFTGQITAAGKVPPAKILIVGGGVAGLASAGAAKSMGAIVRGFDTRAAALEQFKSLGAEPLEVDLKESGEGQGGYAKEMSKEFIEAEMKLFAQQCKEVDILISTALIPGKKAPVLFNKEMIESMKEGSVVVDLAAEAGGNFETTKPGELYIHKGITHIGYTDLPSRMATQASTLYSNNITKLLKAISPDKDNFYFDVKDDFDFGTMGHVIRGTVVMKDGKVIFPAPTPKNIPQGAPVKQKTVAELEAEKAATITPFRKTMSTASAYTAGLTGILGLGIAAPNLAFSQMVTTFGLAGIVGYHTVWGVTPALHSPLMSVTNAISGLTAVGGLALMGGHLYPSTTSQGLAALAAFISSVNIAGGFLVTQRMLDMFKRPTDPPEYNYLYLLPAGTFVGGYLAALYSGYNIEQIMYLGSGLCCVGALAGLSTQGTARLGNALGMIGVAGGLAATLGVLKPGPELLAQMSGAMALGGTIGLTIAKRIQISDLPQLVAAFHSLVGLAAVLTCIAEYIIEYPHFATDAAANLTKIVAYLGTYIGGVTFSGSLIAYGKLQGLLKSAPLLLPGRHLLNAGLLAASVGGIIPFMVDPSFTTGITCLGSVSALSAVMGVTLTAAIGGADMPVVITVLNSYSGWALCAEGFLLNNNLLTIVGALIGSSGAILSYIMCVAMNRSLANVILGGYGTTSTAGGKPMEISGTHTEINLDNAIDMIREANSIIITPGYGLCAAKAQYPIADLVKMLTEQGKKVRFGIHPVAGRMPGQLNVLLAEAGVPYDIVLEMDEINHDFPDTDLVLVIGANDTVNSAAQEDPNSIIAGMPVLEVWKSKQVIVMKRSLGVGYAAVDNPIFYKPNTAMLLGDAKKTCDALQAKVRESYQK
Sequence of UniProt Q9NRP0 (Q9NRP0 whole entry, looked up): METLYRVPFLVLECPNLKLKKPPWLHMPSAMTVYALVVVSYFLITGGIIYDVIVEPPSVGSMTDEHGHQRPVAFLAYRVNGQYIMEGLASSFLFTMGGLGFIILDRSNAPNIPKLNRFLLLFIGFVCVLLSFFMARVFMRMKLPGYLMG
Sequence of UniProt Q9HAN9 (Q9HAN9 whole entry, looked up): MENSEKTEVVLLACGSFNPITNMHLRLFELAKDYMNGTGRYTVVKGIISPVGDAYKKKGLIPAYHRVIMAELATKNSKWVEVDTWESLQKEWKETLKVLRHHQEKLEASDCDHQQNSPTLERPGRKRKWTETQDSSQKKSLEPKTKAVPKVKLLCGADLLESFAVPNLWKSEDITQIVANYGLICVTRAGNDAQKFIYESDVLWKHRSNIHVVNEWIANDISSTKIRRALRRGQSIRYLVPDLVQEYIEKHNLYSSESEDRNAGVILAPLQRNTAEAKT
Sequence of UniProt Q7L1V2 (Q7L1V2 whole entry, looked up): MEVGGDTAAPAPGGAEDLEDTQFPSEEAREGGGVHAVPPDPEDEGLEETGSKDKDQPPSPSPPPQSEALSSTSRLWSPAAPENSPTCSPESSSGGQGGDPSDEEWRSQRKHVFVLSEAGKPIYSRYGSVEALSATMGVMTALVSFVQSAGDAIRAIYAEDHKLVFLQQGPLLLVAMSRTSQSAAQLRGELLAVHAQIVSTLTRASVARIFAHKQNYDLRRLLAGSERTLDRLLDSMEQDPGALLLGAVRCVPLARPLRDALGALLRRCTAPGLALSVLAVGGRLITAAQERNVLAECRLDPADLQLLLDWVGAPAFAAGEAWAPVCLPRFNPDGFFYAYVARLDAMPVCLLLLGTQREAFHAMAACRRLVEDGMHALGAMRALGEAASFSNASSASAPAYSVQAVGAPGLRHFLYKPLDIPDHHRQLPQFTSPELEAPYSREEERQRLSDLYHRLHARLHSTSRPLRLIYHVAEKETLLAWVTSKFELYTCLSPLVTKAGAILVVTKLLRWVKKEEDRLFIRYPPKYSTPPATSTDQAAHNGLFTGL
Sequence of UniProt Q86WC4 (Q86WC4 whole entry, looked up): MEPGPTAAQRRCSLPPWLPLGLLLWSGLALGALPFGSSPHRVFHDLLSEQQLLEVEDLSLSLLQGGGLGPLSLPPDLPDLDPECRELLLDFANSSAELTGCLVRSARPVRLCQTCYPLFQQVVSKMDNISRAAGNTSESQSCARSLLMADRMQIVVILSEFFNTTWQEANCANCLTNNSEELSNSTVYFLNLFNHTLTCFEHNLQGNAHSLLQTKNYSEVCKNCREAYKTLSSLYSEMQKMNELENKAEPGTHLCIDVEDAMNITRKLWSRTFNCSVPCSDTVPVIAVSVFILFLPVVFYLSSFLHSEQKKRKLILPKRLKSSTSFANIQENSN

The targets below were run with Cc1sc2c(c1C)C(c1ccc(Cl)cc1)=N[C@@H](CC(=O)OC(C)(C)C)c1nnc(C)n1-2 (assay: log2 fold change, soluble protein after heating vs DMSO (PISA); higher = thermal stabilisation; K562 cells, 10 uM, 30 min; active = over 0.2 and 3.5 SD of the protein, either way, in both replicates (recomputed)).
Procedure, shortened: (§1)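 Quantification of soluble protein used TMTpro 16plex LC-MS/MS, with channel sums equalised. Samples were the supernatant after 21,000xg for 90 min of pooled aliquots from K562 cells (2×10^6 cells/mL) treated with 10 μM compound for 30 min, heated for 3 min over 48°C-58°C, and extracted in PBS with 0.5% NP-40 at 4°C. Values, from duplicates, describe thermal stability against control samples on a log2 fold-change scale.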
With NA, A0A096LPI6 the log2 fold change was 0.017 (inactive). MRPS5 (UniProt P82675) was tested, and the log2 fold change was 0.063 (inactive). NME2P1 (UniProt O60361) was tested, and the log2 fold change was 0.082 (inactive). OXA1L (UniProt Q15070) was tested, and the log2 fold change was 0 (inactive). For MITD1 (UniProt Q8WV92), the log2 fold change was 0.045 (inactive). MND1 (UniProt Q9BWT6) was tested, and the log2 fold change was 0.088 (inactive). For NAP1L1 (UniProt P55209), the log2 fold change was 0.013 (inactive).

Each target was assayed with c1ccc([C@@H]2C[C@H]2NC2CCNCC2)cc1 in the same assay as above.
Procedure, shortened: as §1
For OSTM1 (UniProt Q86WC4), the log2 fold change was -0.013 (inactive). For NNT (UniProt Q13423), the log2 fold change was 0 (inactive). In the case of MRPS24 (UniProt Q96EL2), the log2 fold change is reported as 0.037 (inactive). NFX1 (UniProt Q12986) was tested, and the log2 fold change was -0.163 (inactive). In the case of NDUFB10 (UniProt O96000), the log2 fold change is reported as 0.002 (inactive). With NMU (UniProt P48645) the log2 fold change was -0.086 (inactive). In the case of NFATC3 (UniProt Q12968), the log2 fold change is reported as 0.065 (inactive). OSTC (UniProt Q9NRP0) was tested, and the log2 fold change was 0.048 (inactive). NPM3 (UniProt O75607) was tested, and the log2 fold change was -0.019 (inactive). In the case of NHLRC2 (UniProt Q8NBF2), the log2 fold change is reported as 0.024 (inactive). For NMNAT1 (UniProt Q9HAN9), the log2 fold change was 0.02 (inactive). For MTHFD1 (UniProt P11586), the log2 fold change was -0.019 (inactive). With MRPS18B (UniProt Q9Y676) the log2 fold change was -0.078 (inactive). In the case of NMRAL1 (UniProt Q9HBL8), the log2 fold change is reported as -0.094 (inactive). With MON1B (UniProt Q7L1V2) the log2 fold change was -0.064 (inactive). With NUP205 (UniProt Q92621) the log2 fold change was 0.008 (inactive). For MRPS12 (UniProt O15235), the log2 fold change was 0.061 (inactive).
